Measured values reported in ChEMBL document CHEMBL3988442, “University of Dundee, Small-Polar-MMV Screening Library” (2021).
For some of these results: Results with a measured potency or affinity are listed apart.

Assays:
Design in all cases: scale not given: direction of the effect not stated beside the values
[1] = target: Protein translocase subunit SecA (Escherichia coli (strain K12)) (UniProt P10408); experiment: Assay to Identify E. coli SecA ATPase Inhibitors; type: functional; details: 30 µM
Chain of Protein translocase subunit SecA (Escherichia coli (strain K12)) (P10408 whole entry): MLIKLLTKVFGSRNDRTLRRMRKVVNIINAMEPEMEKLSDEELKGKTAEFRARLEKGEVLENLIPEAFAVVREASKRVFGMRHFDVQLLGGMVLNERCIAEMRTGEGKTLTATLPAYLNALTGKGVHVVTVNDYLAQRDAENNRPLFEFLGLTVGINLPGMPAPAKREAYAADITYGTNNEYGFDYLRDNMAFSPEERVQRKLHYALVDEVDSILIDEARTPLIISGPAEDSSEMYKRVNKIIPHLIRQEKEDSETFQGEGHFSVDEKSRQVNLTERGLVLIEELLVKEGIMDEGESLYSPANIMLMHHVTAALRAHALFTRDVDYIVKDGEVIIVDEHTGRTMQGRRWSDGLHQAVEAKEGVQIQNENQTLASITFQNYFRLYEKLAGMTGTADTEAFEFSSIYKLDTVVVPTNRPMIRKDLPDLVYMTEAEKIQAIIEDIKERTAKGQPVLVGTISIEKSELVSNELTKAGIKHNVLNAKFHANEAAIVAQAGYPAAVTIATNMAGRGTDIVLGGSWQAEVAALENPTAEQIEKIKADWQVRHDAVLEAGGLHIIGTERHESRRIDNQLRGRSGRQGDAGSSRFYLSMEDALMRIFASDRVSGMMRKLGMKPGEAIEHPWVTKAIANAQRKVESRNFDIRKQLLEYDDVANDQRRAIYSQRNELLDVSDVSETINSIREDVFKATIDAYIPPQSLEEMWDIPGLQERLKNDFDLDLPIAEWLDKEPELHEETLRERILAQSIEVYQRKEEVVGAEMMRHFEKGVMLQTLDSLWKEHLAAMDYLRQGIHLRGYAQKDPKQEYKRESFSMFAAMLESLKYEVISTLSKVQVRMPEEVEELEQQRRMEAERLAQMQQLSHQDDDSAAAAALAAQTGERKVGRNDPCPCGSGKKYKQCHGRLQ

[2] = target: T1, Ubiquitin-activating enzyme e1, putative (Leishmania donovani (strain BPK282A1)) (UniProt E9BSI1); experiment: Leishmania donovani Ubiquitin Activating Enzyme (LdE1); type: functional; details: 30 µM
T1 sequence (whole entry): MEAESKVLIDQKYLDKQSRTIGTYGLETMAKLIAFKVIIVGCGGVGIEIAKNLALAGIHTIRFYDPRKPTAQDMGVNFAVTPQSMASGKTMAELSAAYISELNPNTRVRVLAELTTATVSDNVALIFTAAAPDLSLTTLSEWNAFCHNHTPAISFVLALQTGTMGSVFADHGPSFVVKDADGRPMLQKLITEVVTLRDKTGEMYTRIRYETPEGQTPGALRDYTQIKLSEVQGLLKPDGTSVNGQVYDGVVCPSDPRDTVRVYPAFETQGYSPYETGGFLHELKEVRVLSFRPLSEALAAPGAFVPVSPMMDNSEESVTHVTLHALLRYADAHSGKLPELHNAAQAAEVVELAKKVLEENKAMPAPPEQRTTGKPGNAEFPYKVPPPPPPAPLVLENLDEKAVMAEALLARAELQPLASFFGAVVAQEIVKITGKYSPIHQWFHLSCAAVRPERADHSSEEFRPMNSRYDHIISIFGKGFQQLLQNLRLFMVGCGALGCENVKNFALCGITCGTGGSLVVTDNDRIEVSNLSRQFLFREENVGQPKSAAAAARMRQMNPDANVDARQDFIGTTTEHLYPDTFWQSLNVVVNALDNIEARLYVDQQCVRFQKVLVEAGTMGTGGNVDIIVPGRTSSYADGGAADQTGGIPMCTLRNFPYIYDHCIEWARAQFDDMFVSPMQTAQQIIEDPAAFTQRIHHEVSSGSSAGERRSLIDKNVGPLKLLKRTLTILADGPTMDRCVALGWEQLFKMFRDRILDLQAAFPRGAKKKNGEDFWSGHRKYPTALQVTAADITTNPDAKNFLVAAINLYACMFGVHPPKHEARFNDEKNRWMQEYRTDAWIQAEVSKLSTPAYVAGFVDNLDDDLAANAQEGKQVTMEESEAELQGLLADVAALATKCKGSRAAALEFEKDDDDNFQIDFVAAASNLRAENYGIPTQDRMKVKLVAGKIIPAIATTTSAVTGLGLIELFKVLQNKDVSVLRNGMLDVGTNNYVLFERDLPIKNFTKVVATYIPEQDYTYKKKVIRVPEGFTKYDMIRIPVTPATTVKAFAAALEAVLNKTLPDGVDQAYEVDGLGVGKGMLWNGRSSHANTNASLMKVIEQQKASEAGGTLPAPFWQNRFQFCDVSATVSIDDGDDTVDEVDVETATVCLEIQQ

[3] = target: AMP-activated protein kinase, AMPK (Homo sapiens) (UniProt P54646+O43741+P54619+Q9UGJ0+Q9Y478+Q13131+Q9UGI9); experiment: AMP-dependent Kinase enzyme assay. An in vitro enzyme assay that detects ADP turnover that is directly proportional to AMPK activity. This uses naive AMPK that is activated during the assay with MK-8722; type: functional; details: 30 µM
[4] = target: Sialic acid-binding Ig-like lectin 9 (Homo sapiens) (UniProt Q9Y336); experiment: Hs-Siglec9 ALPHAscreen SOP 20170721; details: 10 µM
Chain of Sialic acid-binding Ig-like lectin 9 (Homo sapiens) (Q9Y336 whole entry): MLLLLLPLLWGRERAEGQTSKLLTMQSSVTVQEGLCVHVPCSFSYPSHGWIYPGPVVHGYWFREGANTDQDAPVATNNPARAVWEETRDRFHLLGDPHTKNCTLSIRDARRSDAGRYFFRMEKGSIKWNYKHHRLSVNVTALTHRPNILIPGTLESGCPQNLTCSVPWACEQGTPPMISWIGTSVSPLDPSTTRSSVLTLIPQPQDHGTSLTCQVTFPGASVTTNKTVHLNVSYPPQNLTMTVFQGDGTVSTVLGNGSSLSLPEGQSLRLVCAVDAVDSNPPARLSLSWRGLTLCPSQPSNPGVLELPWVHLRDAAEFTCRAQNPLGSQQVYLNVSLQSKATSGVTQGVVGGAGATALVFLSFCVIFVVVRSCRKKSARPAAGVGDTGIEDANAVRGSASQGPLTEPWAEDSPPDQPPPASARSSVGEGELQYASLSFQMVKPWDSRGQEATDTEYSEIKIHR

[5] = tested on: Trypanosoma cruzi; experiment: Trypanosoma cruzi phosphomannomutase and mannose-1-phosphate guanylyltransferase assay; type: functional; details: 10 µM
[6] = target: T2, Arginase-2, mitochondrial (Homo sapiens) (UniProt P78540); experiment: in vitro enzyme assay to detect the production of urea directly proportional to the activity of Arginase II; type: functional; details: 33.3 µM; note: in the data most compounds retested in dose-response had high values
T2 sequence (whole entry): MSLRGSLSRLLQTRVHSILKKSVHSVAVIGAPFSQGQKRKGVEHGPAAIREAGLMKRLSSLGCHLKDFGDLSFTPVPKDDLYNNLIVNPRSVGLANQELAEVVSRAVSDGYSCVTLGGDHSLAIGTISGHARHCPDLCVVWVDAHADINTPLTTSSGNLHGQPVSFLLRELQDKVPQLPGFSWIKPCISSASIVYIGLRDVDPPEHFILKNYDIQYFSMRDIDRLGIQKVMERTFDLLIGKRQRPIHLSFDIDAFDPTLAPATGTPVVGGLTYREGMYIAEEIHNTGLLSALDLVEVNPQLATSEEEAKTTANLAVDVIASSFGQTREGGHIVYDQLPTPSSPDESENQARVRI

[7] = target: T3, Proteasome subunit beta (Trypanosoma cruzi) (UniProt O96673); experiment: Trypanosoma cruzi proteasome chymotrypsin-like activity (TcProtChymo) assay.; note: in the data most compounds retested in dose-response had high values; type: functional; details: 9.37 µM
T3 sequence (whole entry): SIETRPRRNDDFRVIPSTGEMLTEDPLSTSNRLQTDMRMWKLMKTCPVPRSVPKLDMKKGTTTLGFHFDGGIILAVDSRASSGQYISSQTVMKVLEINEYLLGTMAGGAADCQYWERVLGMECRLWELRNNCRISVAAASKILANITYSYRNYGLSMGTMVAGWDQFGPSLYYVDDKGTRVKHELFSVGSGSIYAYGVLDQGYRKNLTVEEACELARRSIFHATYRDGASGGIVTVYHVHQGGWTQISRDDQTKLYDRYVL

[8] = species: Homo sapiens; experiment: To identify inhibition of the IFN signalling (Jak-Stat) pathway via expression of an eGFP reporter gene under the control of an IFN-stimulated response element (ISRE) containing MxA promoter.; type: functional; details: 30 µM
[9] = target: T4, Tyrosyl-tRNA synthetase, putative (Trypanosoma cruzi (strain CL Brener)) (UniProt Q4DSP6); experiment: Trypanosoma cruzi tyrosyl tRNA synthetase (TcYRS) _High Tyrosine SOP; type: functional; details: 30 µM; note: in the data most compounds retested in dose-response had high values
T4 sequence (whole entry): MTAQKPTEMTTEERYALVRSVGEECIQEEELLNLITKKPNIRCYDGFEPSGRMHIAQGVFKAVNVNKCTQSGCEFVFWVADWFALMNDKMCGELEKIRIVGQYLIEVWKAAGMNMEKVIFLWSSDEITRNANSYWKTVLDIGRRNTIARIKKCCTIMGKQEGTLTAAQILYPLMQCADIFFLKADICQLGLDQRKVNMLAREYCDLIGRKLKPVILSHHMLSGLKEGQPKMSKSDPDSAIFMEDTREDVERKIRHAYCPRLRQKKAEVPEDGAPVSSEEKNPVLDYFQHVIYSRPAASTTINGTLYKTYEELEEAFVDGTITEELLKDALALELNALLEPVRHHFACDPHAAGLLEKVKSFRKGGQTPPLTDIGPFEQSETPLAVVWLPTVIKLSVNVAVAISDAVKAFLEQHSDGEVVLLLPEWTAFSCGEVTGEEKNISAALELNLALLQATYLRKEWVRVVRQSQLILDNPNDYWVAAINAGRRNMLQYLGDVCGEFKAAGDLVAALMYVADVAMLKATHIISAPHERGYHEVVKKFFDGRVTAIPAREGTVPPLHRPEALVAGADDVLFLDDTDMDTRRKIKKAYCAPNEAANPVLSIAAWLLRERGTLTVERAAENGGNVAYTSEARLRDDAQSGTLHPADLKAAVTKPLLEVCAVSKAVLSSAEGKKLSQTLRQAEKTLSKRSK

[10] = target: T4, Tyrosyl-tRNA synthetase, putative (Trypanosoma cruzi (strain CL Brener)); experiment: Trypanosoma cruzi tyrosyl tRNA synthetase (TcYRS) SOP; type: functional; details: 30 µM
[11] = target: Chromo domain-containing protein 1 (Saccharomyces cerevisiae (strain ATCC 204508 / S288c) (Baker's yeast)) (UniProt P32657); experiment: ScCHD-1 Enzyme Inhibition Assay; type: functional; details: 30 µM; note: in the data most compounds retested in dose-response had high values
Chain of Chromo domain-containing protein 1 (Saccharomyces cerevisiae (strain ATCC 204508 / S288c) (Baker's yeast)) (P32657 whole entry, the tested form may be a part): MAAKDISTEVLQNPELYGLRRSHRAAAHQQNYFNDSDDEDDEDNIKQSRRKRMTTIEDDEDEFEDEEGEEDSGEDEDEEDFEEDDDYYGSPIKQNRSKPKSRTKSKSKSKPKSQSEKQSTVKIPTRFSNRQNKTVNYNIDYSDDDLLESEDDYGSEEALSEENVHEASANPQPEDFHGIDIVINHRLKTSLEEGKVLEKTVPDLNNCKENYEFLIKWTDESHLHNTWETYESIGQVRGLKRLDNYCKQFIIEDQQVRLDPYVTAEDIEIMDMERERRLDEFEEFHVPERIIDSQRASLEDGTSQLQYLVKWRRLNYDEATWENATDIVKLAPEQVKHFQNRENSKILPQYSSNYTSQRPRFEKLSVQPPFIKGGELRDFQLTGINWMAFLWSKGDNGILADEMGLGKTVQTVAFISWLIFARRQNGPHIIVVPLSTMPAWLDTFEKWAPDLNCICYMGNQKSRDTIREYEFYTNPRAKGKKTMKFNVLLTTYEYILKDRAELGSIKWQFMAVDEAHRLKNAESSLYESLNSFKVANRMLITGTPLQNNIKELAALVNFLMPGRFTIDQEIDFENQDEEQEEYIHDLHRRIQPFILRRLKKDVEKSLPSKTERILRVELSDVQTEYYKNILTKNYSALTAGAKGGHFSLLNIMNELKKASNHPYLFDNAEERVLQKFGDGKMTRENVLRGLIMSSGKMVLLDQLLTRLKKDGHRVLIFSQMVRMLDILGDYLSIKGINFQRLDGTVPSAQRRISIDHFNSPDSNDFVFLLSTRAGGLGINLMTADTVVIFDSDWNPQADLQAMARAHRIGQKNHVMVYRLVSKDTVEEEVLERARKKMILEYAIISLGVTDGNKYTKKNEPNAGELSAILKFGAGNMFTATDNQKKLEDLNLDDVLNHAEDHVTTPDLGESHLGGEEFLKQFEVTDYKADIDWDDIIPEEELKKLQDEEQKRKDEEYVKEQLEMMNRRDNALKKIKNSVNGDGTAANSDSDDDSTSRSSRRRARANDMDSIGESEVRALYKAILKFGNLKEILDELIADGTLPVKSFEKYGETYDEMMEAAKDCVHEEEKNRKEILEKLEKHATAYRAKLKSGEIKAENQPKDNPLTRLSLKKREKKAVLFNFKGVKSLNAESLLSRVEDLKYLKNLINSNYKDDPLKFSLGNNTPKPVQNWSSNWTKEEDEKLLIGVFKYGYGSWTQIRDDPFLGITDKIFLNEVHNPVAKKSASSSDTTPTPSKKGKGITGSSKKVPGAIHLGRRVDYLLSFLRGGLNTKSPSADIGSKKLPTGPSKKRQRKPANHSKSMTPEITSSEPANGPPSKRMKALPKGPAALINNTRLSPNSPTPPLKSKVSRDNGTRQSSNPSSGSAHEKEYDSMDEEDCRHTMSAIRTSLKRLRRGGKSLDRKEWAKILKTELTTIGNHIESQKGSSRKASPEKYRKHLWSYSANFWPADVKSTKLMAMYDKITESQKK

| SMILES | Percent Effect [1] [%] | Percent Effect [2] [%] | Percent Effect [3] [%] | Percent Effect [4] [%] | Percent Effect [5] [%] | Percent Effect [6] [%] | Percent Effect [7] [%] | Percent Effect [8] [%] | Percent Effect [9] [%] | Percent Effect [10] [%] | Percent Effect [11] [%] |
| --- | --- | --- | --- | --- | --- | --- | --- | --- | --- | --- | --- |
| CC(C)NC(=O)c1nnn(-c2cccc(C(F)(F)F)c2)c1N | -2.18 | -4.17 | -2.65 | -0.424 | 6.51 | -4.86 | 4.04 | 11.5 | 0 | 0 | -1.24 |
| COCC(=O)N1CCN(Cc2coc(-c3cccc(F)c3)n2)CC1 | -5.28 | 0 | 2.98 | 4.95 | -2.62 | 0 | 1.18 | 9.99 | 8.74 | 7.32 | 1.75 |
| C[C@@H]1CN(C2(C(=O)N3CCOCC3)Cc3ccccc3C2)C[C@H](C)O1 | -4.17 | -37.5 | -3.25 | 0.729 | 0.875 | 1.77 | 8.6 | -18.6 | 5.26 | 7.69 | -3.31 |
| CS(=O)(=O)N1CCc2nc(NC(=O)Nc3c(F)cccc3F)sc2C1 | -4.94 | -11 | -0.62 | -0.122 | -5.49 | 0 | 4.97 | 1.79 | 4.3 | 12.5 | 1.62 |
| COCc1nc(N(C)C)ncc1C(=O)NC(C)C | -5.73 | -1.33 | 4.52 | -0.683 | -3.54 | -2.99 | 4.07 | -5.53 | 2.12 | -2.56 | -0.879 |
| O=C(NCCn1ccc(-c2ccccn2)n1)c1ccncc1 | -1.48 | 8.22 | -7.04 | 17.5 | 6.46 | -3.18 | 9.94 | 4.13 | 2.15 | 10 | -3.21 |
| O=C(c1cc(COc2ccc3c(c2)OCO3)[nH]n1)N1CCOCC1 | -8.28 | -2.74 | 9.08 | -1.9 | -4.37 | 0.798 | 7.45 | 6.61 | -3.12 | -3.7 | -5.41 |
| Cc1nc(C(C)(C)NC(=O)Nc2cccc(C#N)c2)no1 | -4.07 | 5.48 | 3.16 | 8.84 | 8.81 | -0.455 | 15.1 | 3.14 | 5.38 | 15 | -4.58 |
| Cc1cc2nc(SCC(=O)N3CCCC3)n(C(C)C)c(=O)c2[nH]1 | -2.21 | 21.1 | -3.68 | -13.3 | 2.63 | -1.18 | 19.5 | 17.9 | 1.06 | 10.4 | -6.22 |
| CCc1nc2n(n1)CC(NCC(=O)Nc1ccc(Cl)cn1)CC2 (configuration not stated) | -0.524 | 10.1 | -6.65 | -1.69 | -7.65 | 3.04 | 5.82 | 12.9 | 0.493 | 3.8 | -7.63 |
| CC(=O)c1ccc(N2CCCC(CO)(CCOc3ccccc3)C2)nc1 (configuration not stated) | -1.73 | 10.4 | 4.96 | 15.7 | 6.39 | -22.1 | 19.5 | 65.7 | 5.38 | 16.1 | -2.3 |
| CCn1c(CN(C)C)nnc1C1CCN(c2ccnc(C)c2)CC1 | -0.496 | 6.94 | -2.58 | -2.36 | -1.85 | 2.65 | 21.1 | -1.07 | 5.26 | 5.13 | -1.27 |
| Cn1ccc(C(=O)N2CCN(c3cc(C#N)ccn3)CC2)cc1=O | -6.91 | 13.5 | -11.9 | 26.1 | 4.06 | -5.61 | 7.21 | 6.78 | 5.42 | 13.6 | -17.3 |
| Cc1cccc(N2CCN(CCCNC(=O)c3nccn3C)CC2)c1 | -2.68 | 5.41 | -5.72 | -1.22 | 4.49 | 38.3 | 12.9 | 7.26 | 11.9 | 18.3 | -2.27 |
| Cc1ccc(CC(=O)N2CCCCC2c2nc(C)cs2)cn1 (configuration not stated) | -3.56 | 3.8 | 3.35 | -2.77 | -1.54 | 4.52 | 6.52 | 4.76 | -4.17 | 7.59 | -12.2 |
| Cc1nnc(N2CCCC3(CN(Cc4ccc(C)s4)CCO3)C2)o1 (configuration not stated) | 0.137 | 5.48 | -2.15 | 8.14 | 3.97 | -5.19 | 13.1 | -2.59 | 2.08 | 6.17 | -3.69 |
| COc1ccc2c(c1)CCCN2Cc1nc2c(cnn2C)c(=O)[nH]1 | -3.64 | 20.2 | -9.32 | -0.208 | -2.36 | 2.28 | 3.52 | 3.6 | 9.36 | 16.5 | -5.55 |
